From the supplement of paper PMC6555819

Test system: PXR:RXRa (NR concentration 270 nM, RXRa partner concentration 90 nM)
Assay: PBM binding z-score (relative to random genomic background probes); higher = stronger binding; sequences stand for … in GC…GCGATTGACAGCGTAGAATGAAGG
Method in brief: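 For binding z-scores, the reference was random background probes on custom Agilent 4×180K protein-binding microarrays. These arrays were incubated 1 h with ligand-free nuclear receptor dimers in PBS pH 7.4, 2% milk, 0.02% Triton X-100, 1 mM DTT, 0.2 mg/mL BSA and 0.4 mg/ml salmon testes DNA. Fluorescence was scanned after antibody detection of each partner (one per run) and regression-normalized.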

Sequence	PBM binding z-score
TCTTGTAGATCAAGCAGGCTAAGAAAGCCTGAGT	-0.424
ACTAGCAGACCAAGGGTCACTCAAGATTAGTCCG	2.8
GCGACTGGGGCAAAGCCGGTTACCATAAGGTTGG	-0.547
ATATGTAGGGTATCGGGTCATTCAGTTTGCGCAT	3.66
CGTCCAAGGTTATAGGAGGTCAGTGAAGACAGAT	5.24
ACTATTAGTTGAGACGAAGGCAACCGATAGGTTG	-0.912
CCGACTGGGGCAGAAGGTTACCATAAGCCAGCCC	0.166
TCATATAGCTAAACAGGTGAAAGTCCGTAAGTTA	0.228
CGAACTAGGTCGGAACAGGACAGTGAAGGATGAT	-0.28
TAGCCTAGGTCATTGGGCCAGTATCGTACGCATC	1.68
TCTCGGAGGACACGAAGGGCAGAGCTTTCCAGAG	-0.198
TCTGCTAGGTCAGTTGGTCAGTTAACGAGCTGCC	-0.000879
ACTAGCAGGCCAAGGGTCACTTAAGATTAGTCCG	3.33
CCTCGGGGGACAGAAGGTCAGAGCTGTCCGCTTT	2.99
GCTCGGATGACAAGGTCAGAGCTTTGTCCGTAGA	1.51
CCTACTGGGCCACCAGGTCATTGATATCAACGTT	1.73
TGAATGAGGTTAAAGAACAGGGAACGTGGCGTCG	1.13
GCGACTGGGGCATCAGCAGGTTACGATAACTTAA	0.0357
TAGCCTAGGTCATTCAGGAGCCAGTATAGAAAGC	1.43
ACTGACAGGTGAGTGAAGGTAACTCAGCTGGACG	-0.21
AATACAGGGTCATCGTAGGCCAGAGGACGCACAG	4.85
CGAACTGGGTCATTGACAGGACAGTGAATAGTAA	1.41
